Inhibition data for four compounds are collected here from ChEMBL document CHEMBL1961873, “Compounds: GSK PKIS; Assays: Nanosyn kinase panel” (2012).

Experiment [1] has as its target T1, Ephrin type-B receptor 2 (Homo sapiens) (UniProt P29323).
T1 sequence (whole entry): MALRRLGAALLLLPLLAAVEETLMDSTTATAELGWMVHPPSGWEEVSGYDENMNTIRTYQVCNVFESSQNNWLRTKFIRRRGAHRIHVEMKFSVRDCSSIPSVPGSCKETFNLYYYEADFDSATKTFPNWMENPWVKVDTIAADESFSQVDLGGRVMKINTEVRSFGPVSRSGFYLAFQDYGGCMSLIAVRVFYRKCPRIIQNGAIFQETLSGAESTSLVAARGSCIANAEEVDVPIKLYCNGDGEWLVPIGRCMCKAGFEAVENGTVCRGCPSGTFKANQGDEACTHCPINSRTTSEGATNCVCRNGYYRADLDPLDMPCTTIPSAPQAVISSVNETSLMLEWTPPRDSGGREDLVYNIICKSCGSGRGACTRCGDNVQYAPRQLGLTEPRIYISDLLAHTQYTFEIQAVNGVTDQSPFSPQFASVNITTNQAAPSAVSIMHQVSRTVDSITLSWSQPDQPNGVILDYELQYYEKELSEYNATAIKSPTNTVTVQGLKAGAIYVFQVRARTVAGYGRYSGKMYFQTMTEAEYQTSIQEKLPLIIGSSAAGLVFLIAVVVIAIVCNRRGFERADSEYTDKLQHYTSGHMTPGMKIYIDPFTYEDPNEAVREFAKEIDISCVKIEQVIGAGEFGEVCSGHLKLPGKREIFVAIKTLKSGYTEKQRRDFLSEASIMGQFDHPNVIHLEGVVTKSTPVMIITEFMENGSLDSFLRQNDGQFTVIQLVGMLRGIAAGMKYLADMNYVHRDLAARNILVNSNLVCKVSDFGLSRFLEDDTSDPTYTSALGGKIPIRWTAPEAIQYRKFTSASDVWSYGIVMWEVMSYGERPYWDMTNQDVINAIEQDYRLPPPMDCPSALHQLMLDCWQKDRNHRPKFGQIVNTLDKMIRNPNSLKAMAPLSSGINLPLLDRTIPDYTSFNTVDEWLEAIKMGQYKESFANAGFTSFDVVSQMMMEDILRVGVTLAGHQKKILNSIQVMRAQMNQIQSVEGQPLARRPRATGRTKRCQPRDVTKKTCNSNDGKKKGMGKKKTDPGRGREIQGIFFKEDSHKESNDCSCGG
To be noted: at 1 µM.

The target in experiment [2] is T2, Ephrin type-B receptor 3 (Homo sapiens) (UniProt P54753).
T2 sequence (whole entry): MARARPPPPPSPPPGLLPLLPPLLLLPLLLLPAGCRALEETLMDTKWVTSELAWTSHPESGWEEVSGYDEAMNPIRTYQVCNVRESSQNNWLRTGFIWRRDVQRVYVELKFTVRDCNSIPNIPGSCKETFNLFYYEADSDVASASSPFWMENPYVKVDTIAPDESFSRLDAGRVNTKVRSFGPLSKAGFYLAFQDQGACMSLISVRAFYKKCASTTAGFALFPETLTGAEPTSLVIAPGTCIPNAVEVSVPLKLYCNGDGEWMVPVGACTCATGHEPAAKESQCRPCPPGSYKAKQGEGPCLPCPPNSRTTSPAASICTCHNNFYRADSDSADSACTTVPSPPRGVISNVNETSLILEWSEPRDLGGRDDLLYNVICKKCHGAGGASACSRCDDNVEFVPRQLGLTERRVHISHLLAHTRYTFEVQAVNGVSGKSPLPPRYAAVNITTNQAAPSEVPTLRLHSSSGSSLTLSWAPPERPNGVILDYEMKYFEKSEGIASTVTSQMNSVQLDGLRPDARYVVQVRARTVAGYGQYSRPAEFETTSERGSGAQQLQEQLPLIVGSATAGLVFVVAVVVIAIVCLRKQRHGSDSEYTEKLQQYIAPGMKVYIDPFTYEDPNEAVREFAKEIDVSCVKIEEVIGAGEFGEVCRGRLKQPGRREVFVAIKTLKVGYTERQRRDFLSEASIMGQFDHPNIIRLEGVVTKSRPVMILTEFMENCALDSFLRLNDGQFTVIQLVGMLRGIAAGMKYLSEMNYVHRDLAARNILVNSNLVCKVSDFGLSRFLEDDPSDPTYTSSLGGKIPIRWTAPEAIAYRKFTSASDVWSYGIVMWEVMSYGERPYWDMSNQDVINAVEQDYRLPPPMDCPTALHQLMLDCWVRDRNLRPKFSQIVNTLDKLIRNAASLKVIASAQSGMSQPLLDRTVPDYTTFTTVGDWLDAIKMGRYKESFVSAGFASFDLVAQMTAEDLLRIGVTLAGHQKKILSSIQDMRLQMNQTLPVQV
The following applies: at 0.1 µM.

Experiment [3] deals with T2, Ephrin type-B receptor 3 (Homo sapiens). To be noted: at 1 µM.
The target of experiment [4] is T3, Ephrin type-B receptor 4 (Homo sapiens) (UniProt P54760).
T3 sequence (whole entry): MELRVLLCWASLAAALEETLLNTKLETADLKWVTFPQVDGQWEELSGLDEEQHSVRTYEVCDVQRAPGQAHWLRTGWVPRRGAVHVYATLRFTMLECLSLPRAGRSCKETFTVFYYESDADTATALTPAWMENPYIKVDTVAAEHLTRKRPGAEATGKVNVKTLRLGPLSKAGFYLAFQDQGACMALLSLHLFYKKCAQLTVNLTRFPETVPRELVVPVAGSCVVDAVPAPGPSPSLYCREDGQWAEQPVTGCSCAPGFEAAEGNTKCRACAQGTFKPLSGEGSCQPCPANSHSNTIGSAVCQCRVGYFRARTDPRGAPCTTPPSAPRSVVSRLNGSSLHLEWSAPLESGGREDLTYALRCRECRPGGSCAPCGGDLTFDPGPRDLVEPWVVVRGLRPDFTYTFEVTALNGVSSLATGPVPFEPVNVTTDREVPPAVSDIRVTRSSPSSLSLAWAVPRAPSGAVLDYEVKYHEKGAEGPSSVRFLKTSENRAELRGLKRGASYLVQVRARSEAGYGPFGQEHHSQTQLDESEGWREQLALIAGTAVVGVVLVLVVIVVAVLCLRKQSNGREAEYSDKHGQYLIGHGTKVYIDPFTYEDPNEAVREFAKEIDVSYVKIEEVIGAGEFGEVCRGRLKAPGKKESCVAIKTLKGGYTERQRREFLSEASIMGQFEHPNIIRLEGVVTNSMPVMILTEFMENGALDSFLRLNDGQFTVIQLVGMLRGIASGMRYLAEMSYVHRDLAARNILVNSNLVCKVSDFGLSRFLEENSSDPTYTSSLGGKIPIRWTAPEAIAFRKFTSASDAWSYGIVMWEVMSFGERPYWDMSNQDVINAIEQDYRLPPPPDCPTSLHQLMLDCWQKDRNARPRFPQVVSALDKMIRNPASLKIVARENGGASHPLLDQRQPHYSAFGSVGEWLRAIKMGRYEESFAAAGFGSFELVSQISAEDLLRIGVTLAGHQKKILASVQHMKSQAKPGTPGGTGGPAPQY
The following applies: at 0.1 µM.

Experiment [5] has as its target T3, Ephrin type-B receptor 4 (Homo sapiens). The following applies: at 1 µM.
Experiment [6] deals with Receptor tyrosine-protein kinase erbB-2 (Homo sapiens) (UniProt P04626). To be noted: at 0.1 µM.
Chain of Receptor tyrosine-protein kinase erbB-2 (Homo sapiens) (P04626 whole entry): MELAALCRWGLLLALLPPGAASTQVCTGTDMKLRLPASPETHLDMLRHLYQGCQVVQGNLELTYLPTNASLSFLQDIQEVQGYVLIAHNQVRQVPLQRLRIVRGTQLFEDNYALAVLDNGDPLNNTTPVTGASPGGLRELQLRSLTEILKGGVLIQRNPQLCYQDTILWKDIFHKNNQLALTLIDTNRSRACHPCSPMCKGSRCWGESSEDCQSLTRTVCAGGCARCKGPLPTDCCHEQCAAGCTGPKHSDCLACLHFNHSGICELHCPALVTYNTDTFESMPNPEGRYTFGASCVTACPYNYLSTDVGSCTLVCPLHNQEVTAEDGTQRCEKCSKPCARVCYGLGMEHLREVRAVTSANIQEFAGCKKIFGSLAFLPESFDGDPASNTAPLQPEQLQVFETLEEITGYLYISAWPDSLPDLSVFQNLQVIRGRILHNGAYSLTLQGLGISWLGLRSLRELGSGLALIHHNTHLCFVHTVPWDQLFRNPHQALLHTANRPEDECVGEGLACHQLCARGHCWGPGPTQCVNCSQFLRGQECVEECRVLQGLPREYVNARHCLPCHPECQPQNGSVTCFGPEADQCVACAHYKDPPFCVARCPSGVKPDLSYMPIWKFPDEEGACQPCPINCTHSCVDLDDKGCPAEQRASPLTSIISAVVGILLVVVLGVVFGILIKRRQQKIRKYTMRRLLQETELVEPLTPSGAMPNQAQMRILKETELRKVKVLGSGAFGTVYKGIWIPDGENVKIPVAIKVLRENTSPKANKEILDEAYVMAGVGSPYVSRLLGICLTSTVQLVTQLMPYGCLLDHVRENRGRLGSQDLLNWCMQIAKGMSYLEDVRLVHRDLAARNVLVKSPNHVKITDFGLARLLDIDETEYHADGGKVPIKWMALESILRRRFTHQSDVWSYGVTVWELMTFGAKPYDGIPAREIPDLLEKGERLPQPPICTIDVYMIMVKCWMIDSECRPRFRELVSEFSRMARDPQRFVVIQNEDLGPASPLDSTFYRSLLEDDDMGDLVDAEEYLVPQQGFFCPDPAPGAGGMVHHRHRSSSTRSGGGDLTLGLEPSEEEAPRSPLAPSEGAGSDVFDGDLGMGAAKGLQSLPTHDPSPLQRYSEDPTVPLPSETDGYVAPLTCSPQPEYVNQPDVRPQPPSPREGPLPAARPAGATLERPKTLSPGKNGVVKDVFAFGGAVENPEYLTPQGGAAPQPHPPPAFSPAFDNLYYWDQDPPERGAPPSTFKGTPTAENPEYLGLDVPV
For experiment [7] the target is unchanged. To be noted: at 1 µM.
Experiment [8] deals with Receptor tyrosine-protein kinase erbB-4 (Homo sapiens) (UniProt Q15303). To be noted: at 0.1 µM.
Experiment [9] shares this target. The following applies: at 1 µM.
In experiment [10] the target is Tyrosine-protein kinase Fer (Homo sapiens) (UniProt P16591). To be noted: at 0.1 µM.
Chain of Tyrosine-protein kinase Fer (Homo sapiens) (P16591 whole entry, looked up): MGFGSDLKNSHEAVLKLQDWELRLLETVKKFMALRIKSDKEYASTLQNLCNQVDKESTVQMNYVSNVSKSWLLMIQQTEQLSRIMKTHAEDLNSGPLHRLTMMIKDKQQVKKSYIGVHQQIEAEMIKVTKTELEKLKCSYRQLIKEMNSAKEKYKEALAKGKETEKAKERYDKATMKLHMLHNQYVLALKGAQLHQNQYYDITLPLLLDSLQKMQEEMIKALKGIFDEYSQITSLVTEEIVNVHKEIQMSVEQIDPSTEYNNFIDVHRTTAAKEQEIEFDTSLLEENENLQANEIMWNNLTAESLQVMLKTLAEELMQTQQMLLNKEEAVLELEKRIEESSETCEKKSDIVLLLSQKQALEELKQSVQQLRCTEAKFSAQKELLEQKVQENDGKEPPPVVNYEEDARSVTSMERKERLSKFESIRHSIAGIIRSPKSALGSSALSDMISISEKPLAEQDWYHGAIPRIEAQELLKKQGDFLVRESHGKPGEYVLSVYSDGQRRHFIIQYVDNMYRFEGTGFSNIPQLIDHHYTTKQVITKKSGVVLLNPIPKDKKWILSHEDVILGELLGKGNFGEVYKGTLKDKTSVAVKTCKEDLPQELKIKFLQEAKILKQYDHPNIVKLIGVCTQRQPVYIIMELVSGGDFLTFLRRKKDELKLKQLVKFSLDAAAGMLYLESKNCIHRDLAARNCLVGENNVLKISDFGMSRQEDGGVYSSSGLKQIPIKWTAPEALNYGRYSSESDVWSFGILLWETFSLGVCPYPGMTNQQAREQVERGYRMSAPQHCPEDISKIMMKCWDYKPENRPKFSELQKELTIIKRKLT
For experiment [11] the target is unchanged. The following applies: at 1 µM.
Experiment [12] deals with Tyrosine-protein kinase Fes/Fps (Homo sapiens) (UniProt P07332). The following applies: at 0.1 µM.
For experiment [13] the target is unchanged. The following applies: at 1 µM.
Experiment [14] has as its target Fibroblast growth factor receptor 1 (Homo sapiens) (UniProt P11362). The following applies: at 0.1 µM.
Experiment [15] shares this target. To be noted: at 1 µM.
Experiment [16] concerns the target Fibroblast growth factor receptor 2 (Homo sapiens) (UniProt P21802). The following applies: at 0.1 µM.
Experiment [17] shares this target. To be noted: at 1 µM.
For experiment [18], the target named is Fibroblast growth factor receptor 3 (Homo sapiens) (UniProt P22607). To be noted: at 0.1 µM.
Chain of Fibroblast growth factor receptor 3 (Homo sapiens) (P22607 23-806 limits assumed): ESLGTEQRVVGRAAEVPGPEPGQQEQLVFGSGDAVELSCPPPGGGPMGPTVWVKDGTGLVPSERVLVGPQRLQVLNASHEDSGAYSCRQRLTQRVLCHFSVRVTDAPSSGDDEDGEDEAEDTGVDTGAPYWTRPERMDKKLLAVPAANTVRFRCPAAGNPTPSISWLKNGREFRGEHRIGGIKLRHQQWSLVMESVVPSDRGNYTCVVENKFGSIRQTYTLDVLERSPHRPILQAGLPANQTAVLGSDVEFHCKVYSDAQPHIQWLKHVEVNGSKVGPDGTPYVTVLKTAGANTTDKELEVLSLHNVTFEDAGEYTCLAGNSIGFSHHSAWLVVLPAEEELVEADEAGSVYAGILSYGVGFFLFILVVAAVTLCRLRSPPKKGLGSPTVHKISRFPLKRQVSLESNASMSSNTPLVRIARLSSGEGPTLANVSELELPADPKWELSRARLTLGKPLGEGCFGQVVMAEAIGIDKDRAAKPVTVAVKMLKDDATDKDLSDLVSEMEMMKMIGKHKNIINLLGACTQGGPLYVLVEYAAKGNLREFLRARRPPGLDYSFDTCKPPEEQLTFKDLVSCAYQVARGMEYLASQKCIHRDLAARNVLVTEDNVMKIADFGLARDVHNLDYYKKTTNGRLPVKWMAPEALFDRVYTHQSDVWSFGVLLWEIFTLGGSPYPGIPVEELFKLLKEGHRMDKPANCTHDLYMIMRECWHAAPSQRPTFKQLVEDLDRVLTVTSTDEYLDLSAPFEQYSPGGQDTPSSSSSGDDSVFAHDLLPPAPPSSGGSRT
The target is the same in experiment [19]. To be noted: at 1 µM.
Experiment [20] deals with Fibroblast growth factor receptor 4 (Homo sapiens) (UniProt P22455). The following applies: at 0.1 µM.
Chain of Fibroblast growth factor receptor 4 (Homo sapiens) (P22455 22-802 limits assumed): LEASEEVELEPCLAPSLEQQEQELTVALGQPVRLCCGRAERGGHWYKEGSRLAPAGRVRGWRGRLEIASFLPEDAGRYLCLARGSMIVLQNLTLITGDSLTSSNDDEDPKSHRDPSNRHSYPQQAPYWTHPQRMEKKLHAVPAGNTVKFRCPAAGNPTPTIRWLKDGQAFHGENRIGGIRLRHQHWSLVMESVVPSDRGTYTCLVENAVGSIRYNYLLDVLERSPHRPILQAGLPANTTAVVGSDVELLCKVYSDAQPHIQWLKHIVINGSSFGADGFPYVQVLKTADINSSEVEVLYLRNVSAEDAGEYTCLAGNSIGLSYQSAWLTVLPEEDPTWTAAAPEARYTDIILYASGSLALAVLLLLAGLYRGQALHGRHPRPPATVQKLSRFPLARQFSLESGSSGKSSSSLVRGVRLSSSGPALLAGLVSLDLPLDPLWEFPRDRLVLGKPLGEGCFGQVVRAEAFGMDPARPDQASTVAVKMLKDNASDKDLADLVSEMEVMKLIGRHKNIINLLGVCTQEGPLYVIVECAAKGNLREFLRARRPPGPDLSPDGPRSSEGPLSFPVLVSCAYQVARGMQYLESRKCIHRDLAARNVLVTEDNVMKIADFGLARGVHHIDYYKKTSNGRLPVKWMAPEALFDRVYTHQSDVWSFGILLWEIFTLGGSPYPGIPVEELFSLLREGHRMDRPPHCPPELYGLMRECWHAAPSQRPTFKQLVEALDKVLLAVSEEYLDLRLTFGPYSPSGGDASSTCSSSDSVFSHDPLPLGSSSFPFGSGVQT

Molecules are shown by their SMILES.

Chain of Fibroblast growth factor receptor 1 (Homo sapiens) (P11362 22-822 limits assumed): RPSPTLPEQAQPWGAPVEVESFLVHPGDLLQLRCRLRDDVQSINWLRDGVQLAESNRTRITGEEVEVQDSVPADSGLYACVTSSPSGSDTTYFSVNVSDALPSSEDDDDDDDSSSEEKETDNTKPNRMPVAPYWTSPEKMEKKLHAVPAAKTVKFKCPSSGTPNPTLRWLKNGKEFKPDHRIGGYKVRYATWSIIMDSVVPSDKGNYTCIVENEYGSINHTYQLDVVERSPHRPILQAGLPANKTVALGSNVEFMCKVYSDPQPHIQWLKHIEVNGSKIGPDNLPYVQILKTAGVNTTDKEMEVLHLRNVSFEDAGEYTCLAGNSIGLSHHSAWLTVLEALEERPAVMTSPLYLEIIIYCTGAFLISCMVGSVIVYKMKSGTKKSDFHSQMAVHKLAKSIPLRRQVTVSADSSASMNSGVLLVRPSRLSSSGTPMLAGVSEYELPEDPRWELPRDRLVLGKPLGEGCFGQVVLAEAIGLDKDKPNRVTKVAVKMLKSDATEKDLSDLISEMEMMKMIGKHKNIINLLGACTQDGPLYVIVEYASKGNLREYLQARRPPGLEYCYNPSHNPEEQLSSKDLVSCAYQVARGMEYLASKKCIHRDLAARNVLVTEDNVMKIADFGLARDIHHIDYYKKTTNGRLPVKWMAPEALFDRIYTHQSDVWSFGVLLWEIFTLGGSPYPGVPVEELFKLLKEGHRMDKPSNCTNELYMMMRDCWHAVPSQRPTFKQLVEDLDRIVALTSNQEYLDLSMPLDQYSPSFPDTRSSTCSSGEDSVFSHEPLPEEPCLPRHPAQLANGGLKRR

On to `O=S(=O)(CCNCc1ccc(-c2ccc3ncnc(Nc4ccc(OCc5cccc(F)c5)c(Cl)c4)c3c2)o1)c1ccccc1`, for which the inhibition in experiment [1] was 13%; in experiment [2], 4.95%; in experiment [3], 4.03%; in [4] it was 0.96%; in experiment [5] it was 2.99%; in experiment [6] it was 43.9%. The inhibition is 60.5% in experiment [7]; 36.4% in experiment [8]; 89% in [9]; 3.86% in experiment [10]; 4.93% in experiment [11]; 4.42% in experiment [12]. Besides, the inhibition in experiment [13] was 4.26%; in [14], 3.65%; in [15], 8.42%; in [16] it was 7.23%; in [17], 11.6%; in [18], 7.36%. The results for the inhibition in [19] and in experiment [20] were 6.93% and -5.68%, respectively.
Turning to `COc1cccc(-c2c[nH]c3c(N/N=C/c4ccncc4)ncnc23)c1`, the inhibition was 25.9% in [1]; 3.32% in experiment [2]; -5.7% in [3]; 3.21% in experiment [4]; 13.5% in experiment [5]; 0.26% in experiment [6]. Also, the inhibition in experiment [7] worked out at 2.47%; in [8], 8.94%; in experiment [9], 21.9%; in [10], 4.27%; in experiment [11], 8.57%; in experiment [12], 1.82%. For the same compound, the inhibition in [13] is 2.81%; in experiment [14] it was 0.74%; in experiment [15], 6.34%; in [16], 1.79%; in experiment [17] it was 9.49%; in experiment [18], 4.63%. Also, the inhibition came to 8.05% in experiment [19] and 4.93% in experiment [20].
Take `[O-][S+]1CCN(Cc2ccc(-c3ccc4ncnc(Nc5ccc(OCc6cccc(F)c6)c(Cl)c5)c4c3)o2)CC1`: the inhibition in experiment [1] worked out at 7.63%; in experiment [2], 3.69%; in experiment [3] it was 7.49%; in experiment [4], 2.75%; in [5] it was 4.27%; in [6], 78.4%. In addition, the inhibition in [7] amounted to 79.9%; in experiment [8], 88.9%; in [9] it was 91.3%; in experiment [10], 2.55%; in [11], 4.93%; in experiment [12], 5%. The inhibition in [13] came to 4.91%; in experiment [14], 3.95%; in [15], 9.17%; in experiment [16] it was 7.74%; in experiment [17], 9.73%; in experiment [18], 8.06%. Moreover, the inhibition in experiment [19] was 7.32%; in experiment [20], 5.9%.
In the case of `N#Cc1c(NC(=O)c2ccc(F)cc2)sc2c1CCCC2`, the inhibition in experiment [1] is 5.96%; in experiment [2], 2.46%; in experiment [3] it was 3.74%; in [4], -0.69%; in [5], 0.04%; in experiment [6], -0.32%. Besides, the inhibition in experiment [7] is -0.51%; in experiment [8], 5.37%; in experiment [9], 7.46%; in experiment [10] it was 0.75%; in experiment [11], 0.95%; in [12], 0.56%. The inhibition in [13] amounted to 1.22%; in experiment [14] it was 1.48%; in [15], 2.08%; in experiment [16] it was 1.6%; in experiment [17], 3.48%; in [18], 1.58%. Besides, the inhibition stood at 2.77% in experiment [19] and 0.23% in [20].

The inhibition is the drop in the measured response relative to a control, in per cent.
